The panel holds about 83,000 compounds, 20% with a hit somewhere; the sample as a whole holds those more often.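 Compound tested at a single concentration for 48 hours in 96-well plates; a percent growth value below 10 was scored as active.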 Activity calls are given as the source filed them.
Key:
Test in all cases: NCI-60 one-dose screen, 48 h (100 = growth as untreated, 0 = no growth, -100 = all killed)
Conditions in all cases: 10 µM unless noted
HCT-15 colon = tested on: HCT-15 colon
HT29 colon = tested on: HT29 colon
SNB-75 CNS = tested on: SNB-75 CNS
SNB-19 CNS = tested on: SNB-19 CNS
U251 CNS = tested on: U251 CNS
PC-3 prostate = tested on: PC-3 prostate
SK-MEL-5 melanoma = tested on: SK-MEL-5 melanoma
UACC-62 melanoma = tested on: UACC-62 melanoma
LOX IMVI melanoma = tested on: LOX IMVI melanoma
SK-MEL-2 melanoma = tested on: SK-MEL-2 melanoma
EKVX NSCLC = tested on: EKVX NSCLC
SN12C renal = tested on: SN12C renal
UO-31 renal = tested on: UO-31 renal
TK-10 renal = tested on: TK-10 renal
ACHN renal = tested on: ACHN renal
CAKI-1 renal = tested on: CAKI-1 renal
CCRF-CEM leukemia = tested on: CCRF-CEM leukemia
MOLT-4 leukemia = tested on: MOLT-4 leukemia
SK-MEL-28 melanoma = tested on: SK-MEL-28 melanoma
A498 renal = tested on: A498 renal

Measured: growth

COc1cc(-c2csc(NC(=O)c3cc(F)cc(C(F)(F)F)c3)n2)cc(OC)c1OC
active: HT29 colon 6.41%
inactive: HCT-15 colon 34.3% | SNB-75 CNS 19.3% | SNB-19 CNS 40.2% | U251 CNS 31.3% | PC-3 prostate 36% | SK-MEL-5 melanoma 53.2% | UACC-62 melanoma 43.6% | LOX IMVI melanoma 27% | SK-MEL-2 melanoma 14.9% | EKVX NSCLC 50% | SN12C renal 35% | UO-31 renal 45.3% | TK-10 renal 65.1% | ACHN renal 49.1% | CAKI-1 renal 42.7% | CCRF-CEM leukemia 17% | MOLT-4 leukemia 25.8%

Cc1nn(-c2ccccc2)c(Oc2c(Cl)cccc2Cl)c1/C=N/N=c1\sc2ccccc2n1C
inactive: HCT-15 colon 25.3% | HT29 colon 33.7% | SNB-75 CNS 86.4% | SNB-19 CNS 49.7% | U251 CNS 28.5% | PC-3 prostate 44.1% | SK-MEL-5 melanoma 20.2% | UACC-62 melanoma 36.2% | LOX IMVI melanoma 26% | SK-MEL-28 melanoma 64.1% | EKVX NSCLC 77.9% | SN12C renal 59.1% | UO-31 renal 57.5% | TK-10 renal 85.7% | ACHN renal 43.7% | CAKI-1 renal 36.4% | CCRF-CEM leukemia 40.7% | MOLT-4 leukemia 18.6%

N#Cc1c(NCc2ccccc2I)sc2c1CCCCC2
inactive: HCT-15 colon 94.8% | HT29 colon 99.8% | SNB-75 CNS 84.8% | SNB-19 CNS 97.7% | U251 CNS 90% | PC-3 prostate 98.8% | SK-MEL-5 melanoma 98.2% | UACC-62 melanoma 69.5% | LOX IMVI melanoma 91.1% | SK-MEL-28 melanoma 110% | EKVX NSCLC 78.8% | SN12C renal 96.9% | UO-31 renal 79.7% | TK-10 renal 109% | ACHN renal 97.7% | CAKI-1 renal 74.8% | CCRF-CEM leukemia 94.4% | MOLT-4 leukemia 84.2%

O=C(/C=C(/C=C/c1coc2ccccc12)OB(F)F)/C=C/c1coc2ccccc12
inactive: HCT-15 colon 95.1% | HT29 colon 100% | SNB-75 CNS 98% | SNB-19 CNS 89.1% | U251 CNS 84.6% | PC-3 prostate 86.2% | SK-MEL-5 melanoma 105% | UACC-62 melanoma 88.9% | LOX IMVI melanoma 84.9% | SK-MEL-2 melanoma 91.6% | EKVX NSCLC 108% | SN12C renal 97.4% | UO-31 renal 87.7% | TK-10 renal 117% | ACHN renal 101% | CAKI-1 renal 105% | CCRF-CEM leukemia 72.6% | MOLT-4 leukemia 85.5%

COc1ccc(/C=C2\Oc3cc(OCCCCCN4CCCCC4)ccc3C2=O)cc1OC
inactive: HCT-15 colon 49.3% | SNB-75 CNS 81% | SNB-19 CNS 91% | U251 CNS 87% | PC-3 prostate 79.2% | SK-MEL-5 melanoma 66.7% | UACC-62 melanoma 96.2% | LOX IMVI melanoma 63.2% | SK-MEL-2 melanoma 92.4% | EKVX NSCLC 78.7% | SN12C renal 86% | UO-31 renal 73.8% | TK-10 renal 82% | ACHN renal 100% | CAKI-1 renal 94.3% | CCRF-CEM leukemia 15.2% | MOLT-4 leukemia 70.2%
active: HT29 colon -59.2%

COc1cc(NCCCCCNC(C)(C)C)c2ncccc2c1
inactive: HCT-15 colon 91.2% | HT29 colon 85.9% | SNB-75 CNS 53.2% | SNB-19 CNS 91.7% | U251 CNS 100% | PC-3 prostate 76.4% | SK-MEL-5 melanoma 100% | UACC-62 melanoma 89.6% | LOX IMVI melanoma 93.7% | SK-MEL-2 melanoma 113% | EKVX NSCLC 95.9% | SN12C renal 86.7% | UO-31 renal 75.8% | TK-10 renal 95.7% | ACHN renal 104% | CAKI-1 renal 78.7% | A498 renal 103% | CCRF-CEM leukemia 51.8% | MOLT-4 leukemia 105%

COc1ccc(/C=C/C(=O)Nc2cc(/C=C\c3cc(OC)c(OC)c(OC)c3)cc(OC)c2OC)cc1OC
inactive: HCT-15 colon 25.9% | HT29 colon 14.6% | SNB-75 CNS 34.7% | SNB-19 CNS 46.2% | U251 CNS 41.3% | PC-3 prostate 20.7% | UACC-62 melanoma 16.3% | LOX IMVI melanoma 27.7% | SK-MEL-2 melanoma 19.9% | EKVX NSCLC 31.4% | SN12C renal 33% | UO-31 renal 19.4% | TK-10 renal 73.9% | ACHN renal 39.1% | CAKI-1 renal 12%
active: SK-MEL-5 melanoma -59.3% | A498 renal -1.95% | CCRF-CEM leukemia 3.79% | MOLT-4 leukemia -13.9%

COc1cc2nc(-c3ccc(Cl)cc3)cc(OCCCN3CCC(O)CC3)c2cc1OC
inactive: HCT-15 colon 19% | HT29 colon 16.8% | SNB-75 CNS 39.6% | SNB-19 CNS 73.4% | U251 CNS 54.5% | PC-3 prostate 41.7% | SK-MEL-2 melanoma 75.8% | EKVX NSCLC 56.7% | SN12C renal 36.6% | UO-31 renal 51.3% | TK-10 renal 92.2% | ACHN renal 35.1% | CCRF-CEM leukemia 57.5% | MOLT-4 leukemia 44.1%
active: SK-MEL-5 melanoma -30% | UACC-62 melanoma -24.7% | LOX IMVI melanoma -53.3% | CAKI-1 renal -5.22%

Cn1cc(-c2nc(-c3c[nH]c4c(Cl)nccc34)cs2)c2cc(Br)ccc21
inactive: HCT-15 colon 66.5% | HT29 colon 74.9% | SNB-75 CNS 94% | SNB-19 CNS 97.6% | U251 CNS 77.9% | PC-3 prostate 81.2% | SK-MEL-5 melanoma 88% | UACC-62 melanoma 80.3% | LOX IMVI melanoma 73.4% | SK-MEL-2 melanoma 87.6% | EKVX NSCLC 74.1% | SN12C renal 88.9% | UO-31 renal 84.5% | TK-10 renal 86.3% | ACHN renal 76.5% | CAKI-1 renal 92.4% | A498 renal 72.3% | CCRF-CEM leukemia 74.4%

C#Cc1cccc(NC(=O)Nc2cccc(NC(=O)CCl)c2)c1
active: HCT-15 colon -56.5% [8.25 µM] | SNB-19 CNS -11% [8.25 µM] | U251 CNS -88% [8.25 µM] | PC-3 prostate -26.3% [8.25 µM] | SK-MEL-5 melanoma -96% [8.25 µM] | UACC-62 melanoma -61.6% [8.25 µM] | LOX IMVI melanoma -93.8% [8.25 µM] | UO-31 renal -64.7% [8.25 µM] | TK-10 renal -59.8% [8.25 µM] | ACHN renal -72.7% [8.25 µM]
inactive: HT29 colon 18% [8.25 µM] | SNB-75 CNS 30% [8.25 µM] | SK-MEL-28 melanoma 48.5% [8.25 µM] | EKVX NSCLC 102% [8.25 µM] | CAKI-1 renal 15.8% [8.25 µM] | A498 renal 76.5% [8.25 µM] | CCRF-CEM leukemia 14.9% [8.25 µM]

CCOC(=O)[C@@H]1CCCN(S(=O)(=O)c2ccc(S(=O)(=O)N(CC)CC)c(F)c2)C1
inactive: HCT-15 colon 84.4% | HT29 colon 83% | SNB-75 CNS 90.9% | SNB-19 CNS 69.2% | U251 CNS 82.2% | PC-3 prostate 84% | SK-MEL-5 melanoma 18.8% | UACC-62 melanoma 59.4% | LOX IMVI melanoma 62.2% | SK-MEL-28 melanoma 93.4% | EKVX NSCLC 46.9% | SN12C renal 85.4% | UO-31 renal 69% | TK-10 renal 81.4% | ACHN renal 75% | CAKI-1 renal 64.1% | CCRF-CEM leukemia 85.1% | MOLT-4 leukemia 79.4%

CCNC(=O)Oc1ccc(/C(=C(\C)c2ccccc2)c2ccc(OCCN(CC)CC)cc2)cc1
inactive: HCT-15 colon 16.5% | HT29 colon 15.3% | SNB-75 CNS 78.5% | SNB-19 CNS 86.9% | U251 CNS 68.2% | PC-3 prostate 70.8% | SK-MEL-5 melanoma 34.4% | UACC-62 melanoma 59.1% | LOX IMVI melanoma 65.3% | SK-MEL-28 melanoma 63.3% | EKVX NSCLC 96% | SN12C renal 82.1% | UO-31 renal 61.6% | TK-10 renal 95.6% | ACHN renal 102% | CAKI-1 renal 59.3% | CCRF-CEM leukemia 84% | MOLT-4 leukemia 76.2%

O=C(Nc1ccc(Cl)cc1)c1cc(NCc2cc(O)ccc2O)ccc1O
active: CCRF-CEM leukemia 5.54%
inactive: HCT-15 colon 68.5% | HT29 colon 88.6% | SNB-75 CNS 101% | SNB-19 CNS 91.4% | U251 CNS 71.8% | PC-3 prostate 45.2% | SK-MEL-5 melanoma 82.9% | UACC-62 melanoma 65.5% | LOX IMVI melanoma 84.3% | SK-MEL-28 melanoma 99.2% | EKVX NSCLC 94.1% | SN12C renal 76.1% | UO-31 renal 52.2% | TK-10 renal 97.3% | ACHN renal 89.6% | CAKI-1 renal 99.5% | MOLT-4 leukemia 59.8%

C#CCNC(=O)[C@H](Cc1ccccc1)NC(=O)[C@]12CC[C@@H](C(=C)C)[C@@H]1[C@H]1CC[C@@H]3[C@@]4(C)CCC(=O)C(C)(C)[C@@H]4CC[C@@]3(C)[C@]1(C)CC2
inactive: HCT-15 colon 70.7% | HT29 colon 52.9% | SNB-75 CNS 99.2% | SNB-19 CNS 82.6% | U251 CNS 69.1% | PC-3 prostate 33% | SK-MEL-5 melanoma 78.2% | UACC-62 melanoma 59.5% | LOX IMVI melanoma 75.4% | SK-MEL-28 melanoma 98.1% | EKVX NSCLC 79% | SN12C renal 76% | UO-31 renal 54% | TK-10 renal 65.3% | ACHN renal 75.7% | CAKI-1 renal 55.4% | CCRF-CEM leukemia 65.1% | MOLT-4 leukemia 46.3%

O=C(/C(=C/c1ccc([N+](=O)[O-])cc1)SCc1ccc(F)cc1)c1ccc(F)cc1
inactive: HCT-15 colon 37.2% | HT29 colon 22% | SNB-75 CNS 96.8% | SNB-19 CNS 68.4% | U251 CNS 37.5% | PC-3 prostate 78.3% | SK-MEL-5 melanoma 95.4% | UACC-62 melanoma 63.7% | LOX IMVI melanoma 32% | SK-MEL-2 melanoma 90.4% | EKVX NSCLC 101% | SN12C renal 82.4% | UO-31 renal 54.3% | TK-10 renal 79.4% | ACHN renal 91.1% | CAKI-1 renal 75.2% | A498 renal 79.4% | MOLT-4 leukemia 21.9%
active: CCRF-CEM leukemia 7.75%

C=C(CBr)[C@@H]1CC[C@]2(COC(C)=O)CC[C@]3(C)[C@H](CC[C@@H]4[C@@]5(C)CCCNC(C)(C)[C@@H]5CC[C@]43C)[C@@H]12
inactive: HCT-15 colon 24.8% | HT29 colon 29.1% | SNB-75 CNS 79.8% | SNB-19 CNS 64.2% | U251 CNS 37% | PC-3 prostate 12.9% | SK-MEL-5 melanoma 19.9% | UACC-62 melanoma 24.8% | LOX IMVI melanoma 23.5% | SK-MEL-2 melanoma 59.4% | EKVX NSCLC 46.9% | SN12C renal 48% | UO-31 renal 29.6% | TK-10 renal 41.1% | ACHN renal 39.5% | CAKI-1 renal 37.5% | A498 renal 49.4% | CCRF-CEM leukemia 33.8% | MOLT-4 leukemia 10.9%

— PubChem BioAssay (NCI)
